Sampled rows, rich in hits. Any-hit rate of the full collection: about 3.7%.
Kir21 inh = inhibitors of mouse Kir2.1 inward-rectifier potassium channel; P35561; B-score at 10 µM; AID 1672; hit rate 0.85% among 310,000; HEK293-Kir2.1, FluxOR thallium flux fluorescence; active compounds read low;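 active means fluorescence ratio B-score at or below minus 3 SD of library scores, with starting-brightness B-score within 2 SD, cut at about -4.2 in these data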;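 further: channel flux triggered by added potassium and thallium sulfate stimulus; B-score of peak minus minimum fluorescence over baseline after thallium stimulus; more negative B-score means stronger Kir2.1 block with less thallium influx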
CHT PAM = human CHT allosteric activation | Q9GZV3 | CHT-expressing cells, membrane potential dye, choline EC20; active compounds read high; LV-AA mutant CHT in HEK293 cells | B-score at 10 µM | hit rate 0.49% among 310,000 | AID 488977;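 active means initial fluorescence not abnormally high and integrated response B-score, plate-corrected, over 3 SD above library mean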
TMEM16A inh = blocks the mouse calcium-activated chloride channel TMEM16A; Q8BHY3; hit rate 1.2% among 310,000; normalized B-score (activity score, 25-100; higher = stronger inhibition) at 10 µM; HEK293 TMEM16A/YFP iodide influx fluorescence, ionomycin; AID 588511;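 active means ratio plate-corrected score three or more library SD toward inhibition, starting fluorescence score within five deviations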;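 further: score derived from kinetic fluorescence span divided by baseline fluorescence per well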
CHT inh = inhibits the human high affinity choline transporter. B-score at 10 µM. Q9GZV3. hit rate 0.86% among 310,000. CHT-expressing cells, membrane potential dye, choline response; active compounds read low;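 active means B-score over 3 SD under the library average, and starting fluorescence ratio not unusually high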;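 further: choline stimulus applied at its EC90 after an EC20 pre-addition; B-score computed on integrated fluorescence ratio after choline addition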
TMEM16A act = mouse TMEM16A channel activation, primary screen; Q8BHY3; HEK293 TMEM16A/YFP-H148Q/I152L, iodide quench fluorescence; active compounds read low; B-score at 10 µM; hit rate 0.3% among 340,000; AID 623877;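 active means fluorescence-ratio B-score plate-corrected deviation score at least 3 library SD below zero, with starting fluorescence score within 5 deviations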;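 further: channel opened by trigger with iodide after compound preincubation; score built on the fluorescence ratio of max minus min over baseline; more negative score means more quench and so TMEM16A activation or potentiation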
GPR7 antagonist = human neuropeptides B/W receptor 1 antagonism. P48145. GPR7-expressing cells, fluorescence antagonist assay. inhibition, % at 4.4 µM. hit rate 1.1% among 290,000; in the data active means inhibition above about 16%, passing the limit was not always enough;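 further: cells stimulated with the agonist NPW; 0% = agonist with vehicle and 100% = vehicle without agonist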
* hit, by the source's call; i = inactive; . = not tested or not shown.

SMILES	Kir21 inh	CHT PAM	TMEM16A inh	CHT inh	TMEM16A act	GPR7 antagonist
CCCCCCCCCCC[N+](C)(C)CC/C=C1/c2ccccc2Sc2ccc(Cl)cc21	-0.29	i	i	i	i	29
Cc1nc2c(C(=O)NCCC(C)C)c[nH]n2c(=O)c1Cc1ccccc1F	2.6	i	100*	i	i	-4
Cc1ccnc(NC(=O)CCc2c[nH]c3ccccc23)c1	2.9	i	i	i	i	-3
COc1cc(/C=C/C(=O)c2cccc([N+](=O)[O-])c2)cc(OC)c1OC	-4.7*	i	i	i	i	-6
CC1CCN(CCCOc2ccc(Br)cc2Cl)CC1	-7.6*	i	i	i	i	7
COc1ccc(S(=O)(=O)Nc2c(NC3CCCCC3)c3ccccc3oc2=O)cc1OC	1.2	i	i	i	i	-16
CCOc1cc(/C=C2\N=C(SCC)SC2=O)cc([N+](=O)[O-])c1OC(C)=O	0.86	i	100*	i	i	-5
CC(C)(C)CN1CCC(Oc2cccc(C(=O)N3CCNC(=O)C3(C)C)c2)CC1	-1.9	i	i	i	i	-9
CN(c1cccc(NC(=O)c2ccc(N(C)S(=O)(=O)c3ccccc3)cc2)c1)S(C)(=O)=O	0.6	i	100*	i	i	6
N=c1c2c(-c3ccccc3)c(-c3ccccc3)n(Cc3ccco3)c2ncn1CCN1CCOCC1	-5.3*	i	i	i	i	-7
O=C(COc1ccccc1Cl)NCCCNC(=O)c1cnccn1	0.19	i	i	i	i	-1
Cc1ccc([C@@H]2CC=C(C(=O)O)[C@H](c3ccccc3)N2S(=O)(=O)c2ccc(C)cc2)cc1	.	i	i	i	i	.
C=CCn1c(C)cc(-c2csc(NCC)n2)c1C	-0.3	i	i	i	-5.4*	-1
CCn1c(=NC(=O)c2cccc(N3C(=O)CCC3=O)c2)sc2c(OC)ccc(OC)c21	1.1	i	i	i	-6.4*	-17
CCOC(=O)N1CCN(c2cc(=O)n(-c3ccccc3Cl)c(=O)[nH]2)CC1	-0.54	i	i	i	i	-10
Cc1ccnc(NC(=S)NC(=O)/C=C/c2ccc(Cl)cc2)c1	0	i	i	i	i	-8
CC1=NOC(=O)/C1=C\c1ccc(-c2cccc(Cl)c2)o1	-1.3	i	100*	i	i	-2
CCOc1cc(OCC)cc(C(=O)NCc2ccco2)c1	0.27	i	i	i	i	-13
COC(=O)c1cc(C(=O)N2CCOCC2)cc([N+](=O)[O-])c1	-0.77	i	i	i	i	-21
CC(C1CC1)N(Cc1ccccc1)C(=S)Nc1cccc(C(F)(F)F)c1 (stereo not drawn)	-0.62	i	100*	i	i	-10
Cc1ccc(CC2CC(=O)N(c3cc(Cl)ccn3)C2=O)cc1 (stereo not drawn)	0	i	i	i	i	-4
COc1cc(C2C(C#N)=C(N)OC3=C2C(=O)CC(C)(C)C3)ccc1OCCN1CCOCC1 (stereo not drawn)	-1.2	i	i	i	i	-13
O=C(COc1ccc(S(=O)(=O)N2CCc3ccccc32)cc1Cl)NCc1ccccn1	-5.2*	i	i	i	i	7
COc1ccc(C2NCCc3c2[nH]c2ccccc32)cc1COc1ccc(F)cc1 (stereo not drawn)	-2.4	i	i	i	i	46*
CCCc1cc(C(=O)Nc2ccc(C(=O)c3ccc(F)cc3)cc2)n(C)n1	1	i	100*	i	i	17
SMILES	Kir21 inh	CHT PAM	TMEM16A inh	CHT inh	TMEM16A act	GPR7 antagonist
CCN(C(=O)c1ccc(Cl)cc1[N+](=O)[O-])c1ccccc1C	-5*	i	i	i	i	6
COc1ccccc1OCCSc1nc2ccccc2n1CCO	-4.3*	i	i	i	i	-4
CC(CN1C(C)CCCC1C)OC(=O)c1ccc(Cl)cc1Cl (stereo not drawn)	-1.3	i	i	i	i	-13
COc1cccc(NC(=S)N(CCCN2CCCC2)Cc2cccn2Cc2ccc(Cl)cc2)c1	-8.5*	i	i	i	i	7
C[C@@H]1CC[C@]2(C(=O)O)CC[C@]3(C)C(=CCC4[C@]56CC[C@@](O)(OC5)C(C)(C)C6CC[C@]43C)C2[C@H]1C (stereo partly drawn)	.	i	100*	i	i	.
CCCCNCC#CCOc1cc(C)ccc1C(C)C	-4.7*	i	i	i	i	2
CCn1c(-c2ccc(N)cc2)nc2ccccc21	-0.3	i	i	i	i	-12

Bioassay records as filed in PubChem BioAssay.
